{
  "source": "PubChem BioAssay AID2314",
  "about": "(National Center for Advancing Translational Sciences (NCATS), 2010)",
  "note": "In all, about 300,000 compounds went through this assay and about 37,000 (12%) were called active. The full list was thinned out, with actives kept by preference. Values without a mark were called inactive. Cut-off read from the data, not from the text of the source: active = max response mostly above about 13% (no sharp cut-off); inactive = mostly below about 14%.",
  "data": [
    {"assay": "Cycloheximide Counterscreen for Small Molecule Inhibitors of Shiga Toxin; note: read at 38.3 µM for the half of the compounds with a filed dose; 0% is about no effect", "settings": "cell reporter, cycloheximide protein synthesis inhibition counterscreen; hits give high values", "values": [
      {"smiles": "CC(C)=C(NC(=O)c1ccco1)C(=O)NCCc1nc2ccccc2[nH]1", "max response": "-2.53%"},
      {"smiles": "Cc1ccc(N/C=C/C(=O)c2ccccc2)cc1C", "max response": "45.6% (active)"},
      {"smiles": "COc1ccc(-c2cc3ccc(OCc4nn[nH]n4)cc3oc2=O)cc1", "max response": "2.53%"},
      {"smiles": "O=C(NC1CCCCC1)c1cc(C2CC2)on1", "max response": "40.8% (active)"},
      {"smiles": "Cc1ccccc1C(=O)NC(=S)NC1CC1", "max response": "19.1% (active)"},
      {"smiles": "CC1(C)CC(=O)c2c(n(S(=O)(=O)c3ccccc3)c3ccc(NS(=O)(=O)c4ccccc4)cc23)C1", "max response": "-1.24%"},
      {"smiles": "CCN(C(=O)Cc1c(C(=O)O)n(CC)c2ccccc12)c1ccccc1C", "max response": "-1.37%"},
      {"smiles": "COc1ccc(CNC(=O)C2CCN(C(=O)c3ccco3)CC2)cc1", "max response": "-5.74%"},
      {"smiles": "O=C(COC(=O)c1ccc(Cl)nc1)NCc1ccc2c(c1)OCO2", "max response": "-4.58%"},
      {"smiles": "Cc1ccc(C2NC(C(=O)O)CS2)cc1", "note": "(stereo unspecified)", "max response": "1.34%"},
      {"smiles": "O=C(CN1CCN(CC(=O)Nc2ccc3c(c2)OCO3)CC1)Nc1ccc(F)cc1", "max response": "-2.15%"},
      {"smiles": "CC(C)(C)NC(=O)NC(=O)COC(=O)C1c2ccccc2Oc2ccccc21", "max response": "0.419%"},
      {"smiles": "Cc1ccc(O)c(NC(=O)COc2cc(C)ccc2C)c1", "max response": "28.6% (active)"},
      {"smiles": "S=c1[nH]nc(-c2cccs2)n1/N=C/c1cccs1", "max response": "8.89%"},
      {"smiles": "COc1ccccc1C(=O)NC(=S)Nc1ccccc1N1CCCCC1", "max response": "18.9% (active)"},
      {"smiles": "CN(C(=O)COC(=O)CNC(=O)C12CC3CC(CC(C3)C1)C2)c1ccccc1", "max response": "1.16%"},
      {"smiles": "Cc1cc(C)c(S(=O)(=O)NCC2CCC(C(=O)NCc3ccc4c(c3)OCO4)CC2)c(C)c1", "note": "(stereo unspecified)", "max response": "-0.416%"},
      {"smiles": "Cc1ccc(Cn2ccc(NC(=O)C3C4CCC(C4)C3C(=O)O)n2)cc1", "note": "(stereo unspecified)", "max response": "1.94%"},
      {"smiles": "CCCNC(=O)CCn1nc(-c2ccccc2)c2ccccc2c1=O", "max response": "-3.01%"},
      {"smiles": "CC(=O)C1=C(O)C(=O)N(c2ccc(Br)cc2)C1c1ccc([N+](=O)[O-])cc1", "note": "(stereo unspecified)", "max response": "-1.92%"},
      {"smiles": "Cc1cccc(OC(C)C(=O)N2CCc3ccccc3C2)c1", "note": "(stereo unspecified)", "max response": "-3.38%"},
      {"smiles": "COc1cc(/C=N\\Nc2ccc([N+](=O)[O-])cn2)ccc1OCC(=O)O", "max response": "15.7%"},
      {"smiles": "CCc1ccc(C2C(C#N)=C(N)N(N3CCOCC3)C3=C2C(=O)CC(C)(C)C3)s1", "note": "(stereo unspecified)", "max response": "-4.64%"},
      {"smiles": "CC(NC(=O)COc1cccnc1[N+](=O)[O-])c1ccc(Cl)cc1Cl", "note": "(stereo unspecified)", "max response": "-5.73%"},
      {"smiles": "COC(=O)c1ccc(/C=C2/C(=O)Oc3ccccc32)cc1", "max response": "-4.87%"},
      {"smiles": "Cc1cc(C)cc(NS(=O)(=O)c2ccc(Oc3ncc(C(F)(F)F)cc3Cl)cc2)c1", "max response": "-3.33%"},
      {"smiles": "COc1ccc(CCn2c(-c3ccco3)nc3nc4ccccc4nc32)cc1OC", "max response": "7.86%"},
      {"smiles": "CC1CCCN(C(=O)c2ccc3c(c2)C(=O)N(CCC2=CCCCC2)C3=O)C1", "note": "(stereo unspecified)", "max response": "2.05%"},
      {"smiles": "Cc1ccc(C(=O)NC(=S)Nc2ccc3[nH]c(=O)[nH]c3c2)cc1C", "max response": "2.1%"},
      {"smiles": "CCCCOc1ccc(N(CC(=O)NCC2CCCO2)C(=O)CCC(=O)Nc2cc(C)ccn2)cc1", "note": "(stereo unspecified)", "max response": "-1.91%"},
      {"smiles": "Cc1ccc(NC(=O)c2ccccn2)cc1S(=O)(=O)N1CCOCC1", "max response": "2.74%"},
      {"smiles": "Cc1ccc(Cn2ccc(NC(=O)c3cc(C(C)C)on3)n2)cc1", "max response": "48% (active)"},
      {"smiles": "COc1ccc(S(=O)(=O)N2CCCC(C(=O)NCCCn3ccnc3)C2)cc1OC", "note": "(stereo unspecified)", "max response": "-5.51%"},
      {"smiles": "O=C(CSc1nnc(-c2ccncc2)o1)NCc1ccc(Cl)cc1", "max response": "-4.87%"},
      {"smiles": "CCSc1nc2sc3c(c2c(=O)[nH]1)CC(C)(C)OC3", "max response": "0.89%"},
      {"smiles": "O=C(Nc1ccc2c(c1)OCCO2)c1ccc(Cl)c(S(=O)(=O)N2CCCCC2)c1", "max response": "45.3% (active)"},
      {"smiles": "CC(C)Oc1c(Br)cc(Br)cc1/C=N/NC(N)=S", "max response": "-0.405%"},
      {"smiles": "COc1ccc2nc(SCC(=O)Nc3c(C)cc(C)cc3C)[nH]c2c1", "max response": "-5.11%"},
      {"smiles": "CCN(CC)CCN(C(=O)c1ccc(S(=O)(=O)N2CCOCC2)cc1)c1nc2cc3c(cc2s1)OCCO3", "max response": "13.6% (active)"},
      {"smiles": "O=C(O)/C=C/C(=O)NNc1ccc([N+](=O)[O-])cc1", "max response": "10.2%"},
      {"smiles": "COc1cccc(NC(=O)CS(=O)(=O)c2cn(CC(=O)N3CCOCC3)c3ccccc23)c1", "max response": "-5.36%"},
      {"smiles": "C/C(=N/NC(=O)c1ccc(NC(=O)c2ccc(F)cc2)cc1)c1ccccc1", "max response": "11%"},
      {"smiles": "Cc1cccc(NC(=O)Nc2ccc(OCc3ccccc3)cc2)n1", "max response": "-4.06%"},
      {"smiles": "CCCC(=O)N(CCN1CCOCC1)c1nc2ccc(OCC)cc2s1", "max response": "16.6%"},
      {"smiles": "CCCCn1c(O)c(C(CC)=NCc2ccco2)c(=O)[nH]c1=O", "max response": "-4.03%"},
      {"smiles": "O=C(N/N=C/c1ccccn1)C12CC3CC(CC(C3)C1)C2", "max response": "14.7% (active)"},
      {"smiles": "COc1ccc(SCc2noc(C(=O)NCC3CCCO3)c2C(=O)O)cc1", "note": "(stereo unspecified)", "max response": "-3.22%"},
      {"smiles": "O=C(c1c(F)cccc1Cl)N1CCN(c2ccccn2)CC1", "max response": "-8.36%"},
      {"smiles": "COc1ccc(/C=C(\\NC(=O)c2ccc(OC)c(OC)c2)C(=O)NCCc2c[nH]c3ccccc23)cc1", "max response": "-2.44%"},
      {"smiles": "COc1ccc(CNC(=O)C(NS(=O)(=O)c2cccc3nsnc23)C(C)C)cc1", "note": "(stereo unspecified)", "max response": "2.57%"},
      {"smiles": "CCOc1ccccc1NC(=O)COc1ccc(S(=O)(=O)N2CCCC2)cc1", "max response": "-2.13%"},
      {"smiles": "Cc1[nH][nH]c(=O)c1N=Nc1ccccc1", "max response": "-2.86%"},
      {"smiles": "O=C(Nc1c2c(nn1-c1cccc(Cl)c1)CS(=O)(=O)C2)c1cccs1", "max response": "-4.62%"},
      {"smiles": "COC(=O)c1cc(NC(=O)c2cccnc2)ccc1N1CCOCC1", "max response": "-2.96%"},
      {"smiles": "CCCc1cc(-c2nc(-c3ccc(C)cc3)cs2)ccn1", "max response": "39.7% (active)"},
      {"smiles": "COc1ccc(/C=C2/S/C(=N/N=C3\\CC4CCC3(C)C4(C)C)NC2=O)cc1", "note": "(stereo unspecified)", "max response": "8.52%"},
      {"smiles": "CCCn1nc(C(=O)N2CCCc3ccccc32)c2ccccc2c1=O", "max response": "-1.1%"},
      {"smiles": "CC(CCc1ccccc1)NC(=O)COC(=O)c1ccc(F)cc1", "note": "(stereo unspecified)", "max response": "-6.34%"},
      {"smiles": "COc1ccccc1C(=O)N1CCNC(=O)C1CC(=O)Nc1ccc(Cl)cc1", "note": "(stereo unspecified)", "max response": "-1.23%"},
      {"smiles": "O=C(CSc1nnc2ccc(-c3ccncc3)nn12)N1CCCCC1", "max response": "-4.64%"},
      {"smiles": "NC(=O)c1cc(S(=O)(=O)N2CCCC2)ccc1OCc1ccc(F)cc1", "max response": "8.59%"},
      {"smiles": "Cc1ccc2oc(C(=O)N3CCN(C)C[C@@H]3C(C)C)c(C)c2c1", "max response": "22.3% (active)"},
      {"smiles": "CCOC(=O)c1c(NC(=O)Cn2nc(C(F)(F)F)cc2C)sc2c1CCC2", "max response": "4.3%"},
      {"smiles": "CCCCn1c(N)c(N(CCC(C)C)C(=O)c2ccc([N+](=O)[O-])o2)c(=O)[nH]c1=O", "max response": "-1.97%"},
      {"smiles": "C=CCn1c(SCc2cccc(F)c2)nc2cc(C(=O)N3CCC(C(N)=O)CC3)ccc2c1=O", "max response": "-5.75%"},
      {"smiles": "CCNC(=O)CC1C(=O)N(c2ccc(OC)cc2)C(=O)N1CCOC", "note": "(stereo unspecified)", "max response": "-2.06%"},
      {"smiles": "COC(=O)c1ccc(/C=N/N2C(C)CCCC2C)cc1", "note": "(stereo unspecified)", "max response": "32.3% (active)"},
      {"smiles": "CCOC(=O)N1CCN(C(=O)CNC(=O)Cc2ccc(Cl)cc2)CC1", "max response": "-1.82%"},
      {"smiles": "CCN(CC)P(=O)(Nc1ccc(SC(F)F)cc1)c1ccc(N(C)C)cc1NC(=O)c1ccco1", "note": "(stereo unspecified)", "max response": "11.5%"},
      {"smiles": "Cc1cnc(NC(=O)CSc2nnc(-c3ccc(Cl)cc3Cl)n2N)s1", "max response": "24.6% (active)"},
      {"smiles": "c1ccc(CCN2CN=C(Nc3nc4ccccc4o3)NC2)cc1", "max response": "13.2%"},
      {"smiles": "CCOC(=O)C1CCN(c2ccc(C(=O)O)cc2[N+](=O)[O-])CC1", "max response": "-2.89%"},
      {"smiles": "O=C(CCC1CCCN(C(=O)c2ccc(F)c(F)c2)C1)N1CCN(c2ccccn2)CC1", "note": "(stereo unspecified)", "max response": "-2.81%"},
      {"smiles": "Cc1cccc(NC(=O)c2ccc(COc3ccccc3[N+](=O)[O-])o2)n1", "max response": "9.42%"},
      {"smiles": "O=C1CCN(Cc2ccccc2)CCN1[C@H](CSc1ccccc1)c1ccccc1", "max response": "-1.82%"},
      {"smiles": "COc1ccc(/C=C/C(=O)c2ccc(NS(=O)(=O)c3ccc(C)cc3)cc2)cc1O", "max response": "-1.98%"},
      {"smiles": "Cc1nc2cc(-c3ccc(F)cc3)nn2c(N2CCOCC2)c1C", "max response": "16.4%"},
      {"smiles": "COCCNC(=O)c1ccc(S(=O)(=O)c2ccc(Cl)cc2)c(NC(C)=O)c1", "max response": "-7.19%"},
      {"smiles": "O=C(N/C(=C\\c1ccc(F)cc1)C(=O)N1CCCCCC1)c1ccccc1", "max response": "-2.25%"},
      {"smiles": "CC(C)(C)SCCNC(=O)c1cccc([N+](=O)[O-])c1", "max response": "19.6% (active)"},
      {"smiles": "CCCn1c(=O)c(C(=O)Nc2cc(C)ccn2)c(O)c2ccccc21", "max response": "9.34% (active)"},
      {"smiles": "Cc1ccccc1OCCOc1ccc([N+](=O)[O-])cc1/C=N/n1cnnc1", "max response": "-2.75%"},
      {"smiles": "COc1ccc(C(=O)NC2CCN(C(=S)NCCc3ccccc3)CC2)cc1", "max response": "-2.31%"},
      {"smiles": "COc1cc(/C=N/NC(=O)CCc2n[nH]c(=O)[nH]c2=O)ccc1O", "max response": "-0.284%"},
      {"smiles": "Cc1nnc(NCCO)c2ccccc12", "max response": "4.14%"},
      {"smiles": "O=C(COC(=O)Cn1cnc2ccccc2c1=O)NCC12CC3CC(CC(C3)C1)C2", "max response": "-1.91%"},
      {"smiles": "COc1ccc(C(=O)Nc2ccc(C3(C#N)CCCC3)cc2)cc1OC", "max response": "20.7% (active)"},
      {"smiles": "C/C=C/c1ccc(OCCCCN2CCC(C)CC2)c(OC)c1", "max response": "0.514%"},
      {"smiles": "CCOC(=O)C1CCN(Cc2nnc(-c3cccc(Br)c3)o2)CC1", "max response": "-0.93%"},
      {"smiles": "COc1ccc(CCN2CC(C(=O)NCCN3CCNC3=O)CCC2=O)cc1", "note": "(stereo unspecified)", "max response": "7.2%"},
      {"smiles": "Cn1c(=O)[nH]c(=O)c2c1nc(CN1CCN(c3ccccc3F)CC1)n2CCc1ccccc1", "max response": "2.36%"},
      {"smiles": "COC(=O)/C=C\\C(=O)Nc1cccc([N+](=O)[O-])c1", "max response": "58% (active)"},
      {"smiles": "CCOC(=O)COn1c(=O)c(-c2ccc(OCC)cc2)[n+]([O-])c2ccccc21", "max response": "21.8% (active)"},
      {"smiles": "NS(=O)(=O)c1ccc(NC(=S)N2CCCC2)cc1", "max response": "-1.21%"},
      {"smiles": "COC(=O)c1ccc(COc2ccc(/C=C/C(=O)c3ccc(OC)c(CSCC(=O)O)c3)cc2OC)cc1", "max response": "16.2% (active)"},
      {"smiles": "Cc1nc(-c2ccccc2)sc1-c1nnc(C2CC2)o1", "max response": "38.7% (active)"}
    ]}
  ]
}
